PubChem BioAssay AID588849 (Broad Institute, 2011)
Results with a measured potency or affinity are listed apart. Activity calls are given as the source filed them. No rule for the calls is given here.

Target: CAAX prenyl protease 2 (Homo sapiens) (UniProt Q9Y256)
Assay: inhibition of Ras-converting CAAX protease Rce1 – biochemical, yeast membranes, quenched-peptide fluorescence, cherry-pick, dose response (AID 588849)
Details: yeast membrane fractions expressing human Rce1, quenched-peptide fluorescence, 4 h; series mostly up to 10 µM

Sequence of CAAX prenyl protease 2 (Homo sapiens) (Q9Y256 whole entry, looked up): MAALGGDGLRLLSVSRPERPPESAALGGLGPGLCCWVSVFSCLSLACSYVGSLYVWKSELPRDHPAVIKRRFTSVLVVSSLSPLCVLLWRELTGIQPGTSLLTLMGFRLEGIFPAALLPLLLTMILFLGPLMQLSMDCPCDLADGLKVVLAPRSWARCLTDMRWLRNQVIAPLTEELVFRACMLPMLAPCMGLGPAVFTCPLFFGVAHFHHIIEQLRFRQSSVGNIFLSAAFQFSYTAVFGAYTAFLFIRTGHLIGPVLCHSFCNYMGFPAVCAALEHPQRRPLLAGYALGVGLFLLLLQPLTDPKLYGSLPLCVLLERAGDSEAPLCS

outcome, inactive:
CS(=O)(=O)Nc1ccccc1C(=O)NC1CC2CCC1C2 (stereo not drawn), COc1ccc(S(=O)(=O)N(CC(=O)N2CCCC2)Cc2ccccc2)cc1, CN1CCN(Cc2c(C(=O)N/N=C/c3cccc(Br)c3)nnn2-c2nonc2N)CC1, CCCCCCCCCCOC(=O)Cn1c(COc2ccc(C)cc2)[n+](C)c2ccccc21, c1cnn(Cc2cnc(N3CCOCC3)s2)c1, COc1ccccc1NC(=O)/C(=C\c1cccnc1)NC(=O)c1ccc(C)cc1, c1ccc(Nc2cccc(Nc3ccccc3)n2)cc1, CCn1cc(/C=C(\NC(=O)c2ccccc2F)C(=O)N2CCCC2)c2ccccc21, CCn1cc(C(=O)NCCO)c(=O)c2cc(F)c(N3CCN(C)CC3)cc21, CCOc1ccccc1CNC(=O)c1cc2occc2n1C, O=C(O)CCC(=O)c1ccc(-c2ccccc2)cc1, CCCOc1ccc(-c2c(C(=O)N/N=C/c3cccs3)nnn2-c2nonc2N)cc1, Nc1nonc1-n1nnc(C(=O)N/N=C/c2cccc(Cl)c2)c1CSc1ccc(Cl)cc1, CCOC(=O)C[C@H]1c2ccccc2S(=O)(=O)N1Cc1cc(OC)c(OC)c(OC)c1, COc1ccc(OC)c(Cc2nnc(CCC(=O)N3CCN(C4CCCC4)CC3)o2)c1, CCn1c(COc2cccc(C)c2)nnc1SCC(=O)NC1CCCC1, CC(C)c1c(C(=O)N/N=C/c2c[nH]c3ccccc23)nnn1-c1nonc1N, CS(=O)(=O)c1ccc(C(=O)OCC(=O)N(CCc2ccccc2)Cc2ccccc2)cc1, CCOC(=O)c1c(C2COc3ccccc3O2)csc1NC(=O)c1ccccc1 (stereo not drawn), CCN(CC)CCNC(=O)CSc1c2c(nc3cc(Cl)ccc13)CCCC2, Nc1nnc(-c2ccncc2)s1, COC(C[C@@H](O)C[C@H](O)[C@H](C)OCc1ccccc1)OC, Nc1nonc1-n1nnc(C(=O)N/N=C/c2ccoc2)c1CSc1ccccc1, Cc1ccc(-c2nc(SCC(=O)N(C)C3CCS(=O)(=O)C3)[nH]c2-c2ccc(C)cc2)cc1 (stereo not drawn), O=C(CSc1nc2ccccc2s1)N1N=C(c2cccs2)CC1c1ccc(F)cc1 (stereo not drawn), Cc1ccc(-c2cc3cccc[n+]3cc2-c2ccc(C)cc2)cc1, COc1ccc(-n2c(SCc3ccc([N+](=O)[O-])cc3)nnc2-c2ccc(C)cc2)cc1, CCOc1ccc(NC(=O)CCSc2ccc(C)cc2)cc1, CCN(C(=O)COC(=O)c1cc(-c2cccs2)nc2ccccc12)C1CCS(=O)(=O)C1 (stereo not drawn), CN1CCN(C(=O)c2ccc(-c3cccs3)s2)CC1, Cc1c(Cl)c([N+](=O)[O-])nn1CC(=O)N1CCCc2ccccc21, COc1ccc(C2CC(c3ccc4ccccc4c3)=NN2C(=O)CNC2CCCCC2)cc1 (stereo not drawn), CC(C)N1CCN(Cc2ccc(OCc3ccccc3)cc2)CC1CCO (stereo not drawn), COc1cccc(/C=N/NC(=O)c2nnn(-c3nonc3N)c2C(C)C)c1OCc1ccc(F)cc1, Cc1nc2c(C)cccn2c(=O)c1NC(=O)COc1ccccc1, CCn1cc(/C=C(\NC(=O)c2ccccc2Cl)C(=O)N2CCOCC2)c2ccccc21, COc1ccc(NS(=O)(=O)c2c(C)cc(C)cc2C)cc1, COc1ccc(C)cc1NC(=O)CCC(=O)Nc1ccc2nc(N3CCN(C)CC3)cc(C)c2c1
